High-throughput results deposited in PubChem BioAssay by Broad Institute.
Pf Dd2 growth: P. falciparum Dd2 growth inhibitors, primary screen, SYBR Green fluorescence, single dose replicates. activity change, % at 10 µM. 94,000 tested, 2.3% active. 72 h; active compounds read low. AID 1159554, 2015; in the data active = activity change below about -80%; inconclusive = no clear call, values can overlap the other calls
C diff HTS: C. difficile growth inhibitors, primary screen, HTS; Clostridium difficile clinical isolate growth, OD600, 24 h; active compounds read low; growth activity, negative = inhibition, % at 16 µg/mL (by protocol); 86,000 tested, 0.25% active; AID 1259249, 2017;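 active = mean growth activity at or below -80% and every replicate also at or below -80%; inconclusive = mean at or below -80% but some replicate above -80%; inactive = mean growth activity above -80%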
T cruzi growth-1: T. cruzi intracellular proliferation inhibitors, primary screen, cell-based, beta-gal Tulahuen parasites, NIH3T3 host, luminescence | T. cruzi beta-gal in NIH3T3, GalScreen luminescence, 90 h | inhibition, % at 8.34 µM | 77,000 tested, 5.9% active | AID 624255, 2012;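 active = mean inhibition above about 93%, with at least 55% of replicates each passing it, limit read from the data, passing the limit was not always enough; inconclusive = only one of those two conditions holds; inactive = neither condition holds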
T cruzi growth-2: T. cruzi intracellular proliferation inhibitors, confirmation, cell-based, NIH3T3 host, beta-gal parasite, luminescence, cherry-pick; shares compounds with T cruzi growth-1; T. cruzi beta-gal in NIH3T3, GalScreen luminescence, 90 h; inhibition, % at 8.35 µM; 5,600 tested, 72% active; AID 651739, 2012;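 active = mean replicate inhibition above about 95% and at least 55% of replicates individually reaching it, limit read from the data; inconclusive = only one of the two criteria is met; inactive = neither criterion is met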
T cruzi growth-3: inhibitors of intracellular T. cruzi replication, confirmation, NIH3T3 host cells, beta-gal parasites, cherry-pick, set 2; shares compounds with T cruzi growth-1; T. cruzi beta-gal in NIH3T3, GalScreen luminescence, 90 h; inhibition, % at 2.09 µM; 5,600 tested, 21% active; AID 651740, 2012;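 active = mean inhibition above about 95%, with at least 55% of replicates also reaching it, limit read from the data; inconclusive = meets just one of the two conditions; inactive = meets neither condition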
3T3 cytotox: cytotoxicity in mouse NIH/3T3 fibroblasts, confirmation, cytotoxicity control for T. cruzi proliferation inhibitor project, cell-based, cherry-pick, single point; 5,600 tested, 14% active; NIH/3T3 viability, CellTiter-Glo ATP luminescence, 90 h; shares compounds with T cruzi growth-1; cytotoxicity (signal decrease), % at 8.35 µM; AID 651742, 2012;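 active = mean signal decrease across replicates above about 35% based on untreated-well scatter, with enough replicates individually passing, limit read from the data; inconclusive = no rule stated though some were filed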
NIH3T3 tox 2: NIH/3T3 fibroblast cytotoxicity, confirmation, cytotoxicity control, cell-based, cherry-pick, single point, set 2 | inhibition, % at 24.9 µM | AID 651744, 2012 | 5,600 tested, 56% active | shares compounds with T cruzi growth-1 | NIH/3T3 viability, CellTiter-Glo ATP luminescence, 90 h;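 active = mean loss of cell viability signal at or above a set limit, and enough replicates individually reaching it; inconclusive = meets only the mean limit or only the replicate share; inactive = meets neither condition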
A number is an active result; 0 = inactive; ? = inconclusive; - = not tested or not shown. An excerpt weighted towards active compounds, which were near 6.8% of everything screened.

SMILES	Pf Dd2 growth	C diff HTS	T cruzi growth-1	T cruzi growth-2	T cruzi growth-3	3T3 cytotox	NIH3T3 tox 2
C[C@H]1CN([C@@H](C)CO)C(=O)c2cccc(NS(=O)(=O)c3cccs3)c2O[C@H]1CN(C)C	0	0	-	-	-	-	-
CC(C)NC(=O)N1CCCCN2[C@H](C1)[C@H](c1ccc(C#CC3CC3)cc1)[C@@H]2CO	0	0	0	-	-	-	-
C[C@H]1CN([C@@H](C)CO)C(=O)c2cc(/C=C/c3ccccc3)cnc2O[C@H]1CN(C)S(=O)(=O)c1ccccc1F	0	0	0	-	-	-	-
O=C(c1cnccn1)N1CC[C@@H]2[C@H]1c1cc(-c3cccc(F)c3)ccc1N[C@@H]2CO	0	0	101	104	0	0	41
OC[C@@H]1[C@H](c2ccc(-c3cccc(F)c3)cc2)[C@@H]2CN(Cc3cncnc3)CCCCN12	0	0	123.1	102.5	0	0	0
Cc1ccc(-c2cnc3c(c2)C(=O)N([C@@H](C)CO)C[C@@H](C)[C@H](CN(C)CC2CCOCC2)O3)cc1	0	0	0	-	-	-	-
C[C@H](CO)N1C[C@H](C)[C@H](CN(C)S(=O)(=O)c2ccc(F)cc2)Oc2c(NC(=O)Nc3ccc4c(c3)OCO4)cccc2C1=O	0	0	0	-	-	-	-
C[C@@H]1CN([C@@H](C)CO)C(=O)c2cc(C#CC3CCCCC3)cnc2O[C@H]1CN(C)C	0	0	0	-	-	-	-
COc1ccc(CN2C[C@@H](C)[C@H](OC)CN(C)C(=O)c3cc(NC(=O)c4nc5ccccc5s4)ccc3OC[C@@H]2C)cc1	0	-	-	-	-	-	-
COc1ccc(NC(=O)N(C)C[C@@H]2Oc3ccc(NC(=O)Nc4ccccc4)cc3C(=O)N([C@@H](C)CO)C[C@H]2C)cc1	0	0	0	-	-	-	-
C[C@@H]1CN([C@H](C)CO)C(=O)c2cc(C#CCc3ccccc3)cnc2O[C@@H]1CN(C)Cc1ccc(C(=O)O)cc1	0	0	-	-	-	-	-
CN(C)C(=O)C[C@H]1C[C@@H]2c3cc(NS(=O)(=O)c4ccc(F)cc4)ccc3O[C@@H]2[C@H](CO)O1	0	0	0	-	-	-	-
C[C@H](CO)N1C[C@H](C)[C@@H](CN(C)Cc2ccccc2)Oc2c(NC(=O)c3ccncc3)cccc2C1=O	0	0	0	-	-	-	-
CO[C@H]1CN(C)C(=O)c2ccc(NS(=O)(=O)CC(F)(F)F)cc2OC[C@@H](C)N(C)C[C@H]1C	0	0	0	-	-	-	-
COc1ccccc1S(=O)(=O)N(C)C[C@@H]1OCc2ccccc2-c2c(n(C)c3ccccc23)C(=O)N([C@@H](C)CO)C[C@H]1C	0	0	0	-	-	-	-
C[C@@H]1CCCCO[C@H](CN(C)C(=O)c2ccncc2)[C@H](C)CN([C@H](C)CO)C(=O)c2cc(NC(=O)C3CCCCC3)ccc2O1	0	0	0	-	-	-	-
COCC#Cc1cnc2c(c1)C(=O)N([C@H](C)CO)C[C@@H](C)[C@@H](CN(C)Cc1ccc3c(c1)OCO3)O2	0	0	-	-	-	-	-
COCCN(C[C@@H]1[C@@H](c2ccccc2)[C@H](CO)N1C(C)=O)C(=O)c1ccccc1	0	0	0	-	-	-	-
C[C@H](CO)N1C[C@H](C)[C@H](CN(C)S(=O)(=O)c2ccsc2)OCc2ccccc2-c2c(n(C)c3ccccc23)C1=O	0	0	0	-	-	-	-
C[C@@H]1CN([C@H](C)CO)S(=O)(=O)c2ccc(-c3cccc(C#N)c3)cc2O[C@H]1CN(C)C	0	0	110.4	0	0	0	36.5
C[C@@H]1CN([C@@H](C)CO)S(=O)(=O)c2ccc(C#Cc3ccccn3)cc2O[C@H]1CN(C)Cc1cccc(F)c1	0	0	120	97	0	0	0
O=C(C[C@H]1C[C@@H]2c3cc(NC(=O)C4CCOCC4)ccc3O[C@@H]2[C@@H](CO)O1)NCc1ccc(Oc2ccccc2)cc1	0	-	156	0	0	0	0
C[C@@H]1CN([C@H](C)CO)S(=O)(=O)c2ccc(/C=C/c3ccccc3)cc2O[C@H]1CN(C)Cc1ccccc1	0	0	0	-	-	-	-
Cc1cc(C(=O)Nc2ccc3c(c2)C(=O)N(C)[C@@H]2CC[C@H](CC(=O)NCc4ccc(-c5ccccc5)cc4)O[C@@H]2CO3)no1	-	0	103	?	?	78	75
COc1cccc(-c2ccc([C@@H]3[C@H]4CN(S(=O)(=O)c5cccs5)CCCCN4[C@H]3CO)cc2)c1	0	0	0	-	-	-	-
SMILES	Pf Dd2 growth	C diff HTS	T cruzi growth-1	T cruzi growth-2	T cruzi growth-3	3T3 cytotox	NIH3T3 tox 2
C[C@H]1CN([C@@H](C)CO)C(=O)Cc2cc(NS(=O)(=O)c3ccc(Cl)cc3)ccc2O[C@@H]1CN(C)Cc1ccc(-c2ccccc2)cc1	0	-	99	105	0	0	107
C[C@@H]1CN([C@H](C)CO)S(=O)(=O)c2ccc(C#CCN(C)C)cc2O[C@@H]1CN(C)Cc1ccncc1	0	0	0	-	-	-	-
C[C@@H](NC(=O)[C@H]1[C@H](CO)[C@H]2Cn3c(cccc3=O)[C@H]2N1CC1CCCC1)c1ccccc1	-	0	0	-	-	-	-
C[C@H](CO)N1C[C@H](C)[C@@H](CN(C)S(C)(=O)=O)Oc2ccc(NC(=O)Cn3cnnn3)cc2CC1=O	0	0	0	-	-	-	-
C[C@@H]1CCCCO[C@@H](CN(C)C(=O)Nc2ccc3c(c2)OCO3)[C@@H](C)CN([C@@H](C)CO)C(=O)c2cc(NC(=O)NC3CCCCC3)ccc2O1	0	0	-	-	-	-	-
CNC[C@@H]1Oc2c(NC(=O)Nc3c(C)noc3C)cccc2C(=O)N([C@H](C)CO)C[C@@H]1C	0	0	0	-	-	-	-
CC(=O)N(C)C[C@H]1Oc2cc(C#CCC(C)C)ccc2S(=O)(=O)N([C@H](C)CO)C[C@H]1C	0	0	0	-	-	-	-
C[C@H](CO)N1C[C@H](C)[C@@H](CN(C)C(=O)C2CCCCC2)OCCCC[C@H](C)Oc2ccc(NC(=O)Nc3ccc(C(F)(F)F)cc3)cc2C1=O	0	0	120	97	110	0	0
C[C@H](CO)N1C[C@H](C)[C@@H](CN(C)S(C)(=O)=O)Oc2ncc(C#CC3CCCCC3)cc2C1=O	0	0	0	-	-	-	-
COc1ccc(S(=O)(=O)N2CCCCN3[C@H](C2)[C@H](c2ccc(C#CC(C)C)cc2)[C@@H]3CO)cc1	0	0	118	107	105	0	69
O=C(C1CC1)N1CCCCN2[C@H](CO)[C@@H](c3ccc(C#CC4CC4)cc3)[C@@H]2C1	0	0	105	98	0	0	37
